Screening data from PubChem.
Pf growth 96h = inhibits malaria parasite growth, 96 h; P. falciparum luciferase reporter growth, 96 h; Potency, µM (doses to about 28.7 µM), for the others: at the highest dose activity change, negative = inhibition, most hits filed as inhibitors; 320,000 compounds, 6.9% hits; further: potency means the concentration at half of the fitted maximal effect; on the % scale 0 is the no-effect control and ±100 the full control effect
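Luminescence readout: decreased luciferase signal marks inhibited growth of reporter-expressing P. falciparum in infected red cells (2% hematocrit, 0.05% parasitemia final), exposed to compound two generations (96 h, 37 C, 5% CO2).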
Pf growth 48h = P. falciparum growth inhibition at 48 hours (one generation) | P. falciparum luciferase growth in erythrocytes, 48 h | Potency, µM (series often up to 28.7 µM), without a hit: at the top dose activity change, negative = inhibition, hits mostly inhibitors | 310,000 compounds, 5.9% hits; further: potency means the concentration at half of the fitted maximal effect; on the % scale 0 is the no-effect control and ±100 the full control effect
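Luciferase-expressing P. falciparum in infected erythrocytes (2% hematocrit, 0.1% parasitemia final) in RPMI 1640/0.5% Albumax were exposed to compound for 48 hours at 37 C, 5% CO2; growth read as luminescence.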
Shiga inhibitor = blocks Shiga toxin action in Vero cells. Vero cells, Shiga toxin protein synthesis inhibition reporter. inhibition, % at 38.7 µM. 290,000 compounds, 9.2% hits. AID 2315; in the data active means inhibition mostly above about 28%, no sharp cut-off; inactive means mostly below about 43%; further: 0% is about no effect
CHX counter = counter-screen hit for Shiga toxin inhibitors, cycloheximide. 300,000 compounds, 12% hits. max response, %. cell reporter, cycloheximide protein synthesis inhibition counterscreen; in the data active means max response mostly above about 13%, no sharp cut-off; inactive means mostly below about 14%; further: read at 38.3 µM for the half of the compounds with a filed dose; 0% is about no effect
Starred values were filed as active, the others as inactive; u = inconclusive; x = not tested or not shown; [ ] = dose if it differs, or a comment. Only some compounds are listed: those with a hit (about 21% of all), similar ones and a draw of the others. Unless noted, the call rests on the fitted dose curve; in most records, active means well fitted inhibition curve with a large enough effect; inconclusive means small, poorly fitted or top-dose-only effect, or another doubt; inactive means no such curve, though single readings can be large or run the other way.

SMILES	Pf growth 96h	Pf growth 48h	Shiga inhibitor	CHX counter
Cc1cc(=O)oc2cc(OC(=O)C3CCN(C(=O)c4ccc(F)cc4)CC3)ccc12	-2.3%	-8.3%	x	x
COC(=O)c1sc(NC(=O)c2ccncc2)nc1C	3.7%	50.4%	8.9	5.2
N#CCC(=O)Nc1ccc(C(=O)NCCc2c[nH]c3ccccc23)cc1	7.38µM*	13.1µM*	-6.5	1.2
CN(C)C(C)(C)/C=C/C(O)(c1ccccc1)c1ccccc1	3.1%	-1.8%	-19.9	0.6
COc1ccccc1C(=O)NCCC(=O)NCC1CCCO1 (stereo not given)	33.6%	0.3%	x	x
CCc1n[nH]c(=S)n1/N=C/c1cc(Br)c(OC)cc1OC	-23.3%	-4.1%	-7.3	-4.1
O=C(NCc1cccs1)c1ccccc1F	7.1%	9.2%	12.3	12.1*
O=C(CSc1nnc2ccccn12)Nc1ccc2c(c1)OCO2	38.0%	31.1%	31.0	17.9*
O=C(c1cccs1)N(Cc1cc2ccccc2[nH]c1=O)c1ccccc1	-25.7%	-23.2%	1.2	3.6
CC(=O)c1ccc(NC(=S)Nc2cccc3ccccc23)cc1	0.0%	-32.7%	106.0*	73.0*
CC(C)(C)C(=O)O/N=C(\N)c1ccc(Br)cc1	0.0%	28.4%	17.8	1.3
O=[N+]([O-])c1cccc(/C=C/c2ccc3cccc(O)c3n2)c1	u	12.0%[0.00184 µM]	107.2*	34.5*
COc1ccc(S(=O)(=O)c2nnn(-c3cccc(Cl)c3)c2N)cc1	u	u	-3.3	0.5
CN1C(=O)CSC1=Nc1cccc(Cl)c1	0.0%	14.3%	-2.5	-0.8
CC(C)C[C@H](NC(=O)c1nc[nH]c1C(=O)NCc1ccc(CNC(=O)OC(C)(C)C)cc1)C(=O)OCc1ccccc1	u	u	-4.9	-1.7
Cc1ccc(N2C(=O)N(CC(=O)Nc3c(C)cc(C)cc3Cl)C(=O)C2C)cc1 (stereo not given)	2.3%	u	x	x
O=C(O)CNC(=O)c1ccccc1Br	67.0%	20.8%	6.5	1.8
CCOc1ccc(-c2cc(C(=O)OC)[nH]n2)cc1	3.3%	91.7%	89.1*	42.6*
O=C(CSc1nncc2ccccc12)N1CCOCC1	x	4.7%	37.1	17.2*
C=C(C)CSc1nc(N)c2c(C)c(C)sc2n1	x	23.4%	47.7	18.9*
COc1ccccc1NC(=O)NNC(=O)c1cc2ccccc2cc1O	47.8%	19.5%	101.1*	26.1*
CCCC(=O)Nc1cccc(NC(=O)c2ccc3c(c2)OCCO3)c1	u	47.5%	63.8*	22.6*
Cn1ccc(O)c(C#N)c1=O	u	8.1%	9.0	-1.4
COc1ccc(C(CC(=O)c2ccccc2)S(=O)(=O)c2ccc(C)cc2)cc1 (stereo not given)	161.4%	160.5%	32.7*	33.8*
COc1ccc(/C=C/C(=O)NCC(=O)N=Nc2c(O)[nH]c3ccc([N+](=O)[O-])cc23)cc1	40.0%	-26.4%	-3.4	-2.8
SMILES	Pf growth 96h	Pf growth 48h	Shiga inhibitor	CHX counter
O=C(Nc1cc2cc([N+](=O)[O-])ccc2oc1=O)c1cccs1	15.6%	99.8%	52.3*	27.7*
COc1ccc(CNC(=O)COC(=O)C(CCSC)NC(=O)c2ccco2)cc1OC (stereo not given)	-13.2%	-25.6%	x	x
O=C(CSc1nccn1-c1ccc(F)cc1)Nc1ccc2c(c1)OCO2	u	36.4%	45.3	5.0
CCCc1cc(=O)[nH]c(SCC(=O)NC(=O)c2ccccc2)n1	0.415µM*	13.6%	-19.3	-6.7
CC1CCN(c2nc3ccc(C(=O)N4CCN(Cc5ccccc5)CC4)cc3s2)CC1	-17.3%	x	84.9*	52.1*
O=C(CNCc1ccccc1)NC1C2CC3CC(C2)CC1C3 (stereo not given)	u	41.6%	x	14.1*
COc1ccc(N2CCN(C(CNC(=O)C(=O)NCc3ccc4c(c3)OCO4)c3ccco3)CC2)cc1 (stereo not given)	u	u	-6.9	-2.8
CN(C)/C=C/C(=O)/C=C/c1ccc(Cl)cc1	34.2%	27.6%	86.6*	45.3*
O=C1CCC/C1=C/Nc1ccc(Cl)cc1	u	11.1%	71.7*	30.5*
COc1cc([C@H]2c3[nH]c4ccccc4c3C[C@H]3C(=O)N4[C@@H](c5cc(OC)c(OC)c(OC)c5)c5[nH]c6ccccc6c5C[C@H]4C(=O)N23)cc(OC)c1OC	0.465µM*	0.415µM*	-12.7	-4.3
